Source: PubChem
PostGolgi yeast = phenotypic screen on post-Golgi transport, primary screen; post-Golgi transport phenotypic cell assay; inhibition, % at 10 µM; 98,000 tested, 0.9% active; AID 739, 2007;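 note: yeast cells grown in 1536-well plates; yeast grown about 18 h at 30C before absorbance read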
CYP2C9 activ = human CYP2C9 activators, primary screen, biochemical, luminescence; Cytochrome P450 2C9 (Homo sapiens), P11712; recombinant CYP2C9, luciferin-H conversion; stronger effect = higher value; factor 1 = untreated enzyme, 0 = blocked; activation factor at 5 µM; 96,000 tested, 1.4% active; AID 1024, 2008;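 active = activation factor of 2 or more for CYP2C9 at a 5 µM dose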
Target sequence (P11712 whole entry, looked up): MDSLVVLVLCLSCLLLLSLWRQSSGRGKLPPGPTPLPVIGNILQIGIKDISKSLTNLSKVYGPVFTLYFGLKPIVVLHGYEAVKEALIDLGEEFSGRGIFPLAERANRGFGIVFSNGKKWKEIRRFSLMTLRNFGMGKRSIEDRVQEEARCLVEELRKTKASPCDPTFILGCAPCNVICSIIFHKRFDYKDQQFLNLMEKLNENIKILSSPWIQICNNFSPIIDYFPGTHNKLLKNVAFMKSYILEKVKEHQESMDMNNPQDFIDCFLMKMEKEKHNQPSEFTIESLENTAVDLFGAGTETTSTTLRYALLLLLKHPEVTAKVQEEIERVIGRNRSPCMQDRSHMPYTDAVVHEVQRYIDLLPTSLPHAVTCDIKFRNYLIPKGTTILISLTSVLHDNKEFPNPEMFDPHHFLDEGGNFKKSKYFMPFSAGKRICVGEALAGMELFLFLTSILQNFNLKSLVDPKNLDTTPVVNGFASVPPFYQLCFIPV
CYP2C19 activ = human CYP2C19 activators, primary screen, biochemical, luminescence. Cytochrome P450 2C19 (Homo sapiens), P33261. recombinant CYP2C19, luciferin-H EGE luminescence; stronger effect = higher value; 0 = fully inhibited enzyme, 1 = untreated enzyme. activation factor at 5 µM. 96,000 tested, under 10 active. AID 1025, 2008;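 active = activation factor of at least 2 at 5 µM in the primary screen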
CYP2C19 inhib = blockers of cytochrome P450 2C19 activity – biochemical, luminescence, ADME assay, primary screen. P33261. CYP2C19 Supersomes, luciferin-H EGE luminescence, 30 min. inhibition, % at 5 µM. 96,000 tested, 21% active;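 active = CYP2C19 inhibition above a set limit at 5 µM in the primary screen, cut at about 50% in these data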
CYP2C9 inh = blockers of cytochrome P450 2C9 activity – biochemical, luminescence, ADME assay, primary screen | P11712 | CYP2C9 Supersomes, luciferin-H conversion | inhibition, % at 5 µM | 96,000 tested, 20% active | AID 777, 2007;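 active = blocking of liver enzyme CYP2C9 beyond about 50% at 5 µM, limit read from the data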
PostGolgi ctrl = growth inhibition of yeast control strain, primary screen, counter-screen for post-Golgi transport modulator project; efflux-deficient yeast background strain, growth absorbance A615, 16 h; AID 738, 2007; inhibition, % at 10 µM; 98,000 tested, 5% active
A number is an active result; – = inactive; · = no result shown. Sampled rows, rich in hits. Any-hit rate of the full collection: about 32%. Cut-off read from the data, not from the text of the source, unless noted: active = inhibition above about 30%; inactive = the rest.

SMILES	PostGolgi yeast	CYP2C9 activ	CYP2C19 activ	CYP2C19 inhib	CYP2C9 inh	PostGolgi ctrl
CCN(C(=O)Cc1ccc(Br)cc1)C1CCCCC1	–	–	–	–	–	–
CN(CC(=O)Nc1ccccc1N1CCOCC1)S(=O)(=O)c1ccc(F)cc1	–	–	–	–	–	31
CCOC(=O)N1CCN(C(=O)c2ccc(C)c(S(=O)(=O)Nc3ccccc3)c2)CC1	–	–	–	–	–	–
COc1ccc(-c2nc(C#N)c(NCCc3ccccc3)o2)cc1OC	–	–	–	80	93	–
Oc1ccc(-c2n[nH]c(=S)n2Cc2ccccc2)cc1	–	–	–	–	–	–
COc1ccc(C2(C(=O)NCC3CCCO3)CCOCC2)cc1 (centres undefined)	–	–	–	–	–	–
O=C(Cn1cc(C(=O)c2ccco2)c2ccccc21)NCc1ccco1	–	–	–	–	–	–
O=C(NC1CCCCCC1)C1CCN(C(=O)Cc2ccccc2)CC1	–	–	–	–	–	–
COc1ccc(C2Nc3ccccc3C(=O)N2Cc2ccco2)cc1CN1C(=O)c2ccccc2C1=O (centres undefined)	–	–	–	74	85	–
N#CCCCSc1ncccc1-c1nc2ccccc2[nH]1	–	·	·	·	·	–
C=CCNCC(=O)NN=C(c1ccccc1)c1ccccc1	–	–	–	–	–	–
Cc1ccc(NC(=O)/C(C#N)=C/c2ccc(C)s2)c(C)c1	–	–	–	–	–	–
C=CCn1c2ccccc2c2nnc(SCCCn3c(=O)[nH]c4ccccc43)nc21	–	–	–	74.8	75.6	–
CCSC1=C(C#N)C(c2ccc3c(c2)OCO3)C2=C(CCCC2=O)N1 (centres undefined)	–	–	–	84.6	66.8	–
Cc1c(O)c(CN2CCCC2)cc2c1oc(=O)c1ccccc12	–	–	–	57	–	–
Cc1ccc(C(=O)N2CCOCC2)cc1S(=O)(=O)Nc1cccc(C)c1C	–	·	·	·	·	–
O=C(CN(C(=O)CSc1nnc(COc2ccccc2)o1)c1ccc(F)cc1)NC1CCCCC1	–	–	–	–	–	–
CN(c1ccccc1)S(=O)(=O)c1ccc(C(=O)Nc2nccs2)cc1	–	–	–	–	–	–
COC(=O)c1cc(Br)ccc1-c1ccc(/C=N/n2nnnc2N)o1	–	–	–	56	–	–
Cc1cccc(-c2nnc(SCCOc3ccc4c(C)cc(=O)oc4c3)o2)c1	–	–	–	–	–	–
S=c1[nH]nc(C2CCCCC2)n1/N=C/c1ccc(Br)s1	–	–	–	–	–	–
COc1cc(-c2cc(N)n(S(=O)(=O)c3ccccc3)n2)cc(OC)c1OC	–	–	–	96	98	–
CC(C)CNc1oc(-c2ccc(F)cc2)nc1C#N	–	–	–	–	–	–
O=S(=O)(NC1CCCCC1)c1ccc(-c2csnn2)s1	–	–	–	100	61	–
Cn1c(=O)oc2cc(S(=O)(=O)Nc3ccc4c(c3)OCO4)ccc21	–	–	–	79.6	53.4	–
SMILES	PostGolgi yeast	CYP2C9 activ	CYP2C19 activ	CYP2C19 inhib	CYP2C9 inh	PostGolgi ctrl
CC(C)c1ccc(NC(=O)C(c2ccccc2)N2CCOCC2)cc1 (centres undefined)	–	–	–	55	68	–
CCn1c(CNc2nc3ccccc3n2C(C)C)nc2ccccc21	–	–	–	82	82	–
CCCCNC(=S)NNC(=O)c1csc2c1CCC(C)C2 (centres undefined)	–	–	–	–	–	–
Cc1ccc(NCc2nc3ccccc3n2C)cc1	–	–	–	96	–	34
COc1ccccc1-c1noc(-c2ccncc2)n1	–	–	–	89.2	–	–
COc1ccc(-c2cc(C(F)(F)F)nc(SCCC(=O)N3CCOCC3)n2)cc1	–	–	–	–	–	–
